Shown are actives, neighbours in structure and some others; about 3.6% of the full set was active somewhere.
NRP1-CendR mod = modulators of CendR peptide binding to human neuropilin-1; O14786; FAM-RPARPAR peptide binding to NRP-1, fluorescence polarization; inhibition, % at 25 µM; 360,000 compounds, 0.85% hits; AID 602438;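 active = inhibition or corrected inhibition above about 18%, plus a signal ratio from 0.5 to 1.5, limit read from the data, passing the limit was not always enough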
NadD block = inhibitors of Staphylococcus aureus NadD; purified NadD enzyme, colorimetric absorbance read-out; inhibition, % at 20 µM; 360,000 compounds, 0.78% hits; AID 602399; in the data active = inhibition above about 26%
CRFBP-R2 block = CRF-BP/CRF-R2 complex antagonism. 350,000 compounds, 0.59% hits. inhibition, % at 11.8 µM. HEK293 CRF-R2/CRF-BP, CRF-induced calcium fluorescence;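 active = inhibition of the ligand-induced calcium signal above about 50% at the single tested concentration, limit read from the data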
Myeloid diff MLP = myeloid differentiation induction. calls only at 10 µM. ER-HoxA9 myeloid progenitors, lysozyme-GFP differentiation, flow cytometry. 360,000 compounds, 1% hits;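 active = normalized GFP-positive differentiation at or above the plate's own cutoff, the solvent-only control mean plus 3 SD; inconclusive = no clear call, values can overlap the other calls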;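 note: cells exposed to compound for four days before flow analysis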
FAS-TE inh = blocks the thioesterase domain of human fatty acid synthase. recombinant FAS-TE, OMFH fluorogenic substrate, fluorescence endpoint. inhibition, % at 15 µM. 360,000 compounds, 0.67% hits;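 active = compounds whose normalised, plate-corrected inhibition of enzyme fluorescence in the single-dose primary screen is 50% or more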
Hits are given with their value; . = inactive; ? = inconclusive; / = no result shown; + = active, no number.

SMILES	NRP1-CendR mod	NadD block	CRFBP-R2 block	Myeloid diff MLP	FAS-TE inh
CCOC(=O)c1ccc(N2C(=O)CC(Sc3nnc(C)s3)C2=O)cc1 (stereo not drawn)	34.9	.	.	.	.
O=C(CCc1nnc2ccc(NCc3ccco3)nn12)N1CCN(c2ccccc2)CC1	.	.	.	?	.
Cc1noc(C)c1COc1cccc(C(=O)Nc2ccccc2N2CCOCC2)c1	.	.	.	.	.
CCOC(=O)N1CCN(C(=O)CCCCCn2c(=S)[nH]c3cc4c(cc3c2=O)OCO4)CC1	.	.	.	.	.
C[C@H]1NC(=O)[C@@]2(C)[C@@H](c3ccccc3)[C@H]3COc4ccccc4[C@@H]3N2C1=O	25.4	.	.	.	.
COc1ccc(NS(=O)(=O)c2ccc(O)c(C(=O)OCC(=O)NC(C)C3CC4CCC3C4)c2)cc1 (stereo not drawn)	.	.	.	.	.
O=C(Cc1csc(NC(=O)Nc2ccc(Cl)cc2)n1)NCc1cccnc1	34	.	.	.	.
CC(=O)N1CCc2c(sc(NC(=O)C3CC3)c2-c2nc3ccccc3s2)C1	.	.	.	+	.
CCOC(=O)C1=C[C@@H](C(C)(C)C)N(S(=O)(=O)c2ccc([N+](=O)[O-])cc2)[C@H]1c1ccccc1	23	.	/	.	.
Cc1cc(C)cc(NC(=O)C(=O)NCCCN2CCOCC2)c1	.	.	.	.	.
COc1cccc2cc(-c3nnc(-c4ccccc4)o3)c(=O)oc12	.	.	90	.	.
Cc1ccc(N2CC(C(=O)N3CCC(C(=O)NC(C)(C)C)CC3)CC2=O)cc1 (stereo not drawn)	.	.	.	.	.
O=S(=O)(Nc1nc2ccccc2s1)c1ccc(Cl)s1	.	.	58	.	.
Cc1cc(-c2ccc(S(=O)(=O)NCc3ccc(Cl)cc3)cc2)on1	28	.	.	.	.
COc1ccc(-c2csc(N(CCCN(C)C)C(=O)c3ccc(Br)cc3)n2)cc1	22.4	.	.	.	.
O=C(NCc1ccc(F)c(F)c1)C1CCC(=O)N(CC2CCCCC2)C1 (stereo not drawn)	.	.	.	.	.
CCCCN1C(=O)NC(NC(=O)c2ccco2)(C(F)(F)F)C1=O (stereo not drawn)	.	.	.	.	.
CCCOC(=O)Nc1sc2c(c1C(N)=O)CCCC2	.	.	.	.	.
NNC(=O)c1ccc(N2CCCCCC2)c([N+](=O)[O-])c1	31	.	.	.	.
Cc1cc(O)ccc1NC(=O)Cc1cccc2ccccc12	.	.	.	.	.
CCCCCCc1cc2cc(-c3nnc(-c4ccccc4OC)o3)c(=O)oc2cc1O	.	.	.	+	.
Cc1ccc(-n2nc(C)c(Sc3ccccc3[N+](=O)[O-])c2N)cc1	.	.	51.9	.	.
N/C(Cc1nc(-c2ccc(Br)cc2)cs1)=N\O	.	.	.	.	.
COc1ccc(Oc2nccc(OC)c2C#N)cc1	.	.	.	.	.
CCOC(=O)CSc1nc(N)c(C#N)c(-c2cccs2)c1C#N	.	.	.	.	.
SMILES	NRP1-CendR mod	NadD block	CRFBP-R2 block	Myeloid diff MLP	FAS-TE inh
Cc1cccc(CN2CCN(C(=O)CCc3nnc(C4CCCCC4)o3)CC2)c1	.	.	.	.	.
COc1ccc(S(=O)(=O)N(C)CC(=O)N2CCCCC2)cc1Cl	27	.	.	.	.
O=C(c1ccc(F)cc1)C1CCN(Cc2ccccc2F)CC1	.	.	58	.	.
CCCCCCc1cc2cc(-c3nnc(-c4ccccc4O)o3)c(=O)oc2cc1O	.	.	.	+	.
CCCOc1ccc(/C(O)=C2/C(=O)C(=O)N(CCCOC)C2c2cccnc2)cc1 (stereo not drawn)	28	.	.	/	.
COc1ccc(/C=C2\SC(=S)N(CC(=O)OCC(=O)Nc3ccc(C)cc3Cl)C2=O)cc1	34	.	.	.	.
CCO[C@@H]1c2c(ccc3ccc(=O)oc23)OC(C)(C)[C@@H]1O	32	.	.	.	.
COc1cc(/C=C2\SC(=O)NC2=O)ccc1Oc1ccc([N+](=O)[O-])cc1[N+](=O)[O-]	.	.	.	.	.
C=CCc1ccccc1OCC(O)CNC(=O)c1ccccc1C(=O)O (stereo not drawn)	.	.	.	.	.
CCc1cc(C(=O)N(CC(C)C)c2c(N)n(Cc3ccccc3)c(=O)[nH]c2=O)sc1C	.	.	.	.	.
O=C(NCC1COc2ccccc2O1)Nc1ccccc1F (stereo not drawn)	19	.	.	.	.
OC[C@H]1O[C@@](CO)(O[C@H]2O[C@H](CO)[C@@H](O)[C@H](O)[C@H]2O)[C@@H](O[C@H]2O[C@H](CO)[C@@H](O)[C@H](O)[C@H]2O)[C@@H]1O	.	.	.	.	.
O=C(CSc1nnc(NC(=O)C2CC2)s1)Nc1ccc2c(c1)OCCO2	.	.	.	.	.
CCCCC(CC)C(=O)Nc1cc(C(=O)NCc2ccc(C)cc2)ccc1N1CCC2(CC1)CC(c1cccc(Br)c1)=NO2 (stereo not drawn)	.	.	.	.	.
O=C(/C=C/c1ccco1)N(Cc1ccc(Cl)cc1)C1CCS(=O)(=O)C1 (stereo not drawn)	.	.	.	.	.
Cc1ccc(C)c2[nH]c(=O)c(CN(Cc3ccco3)S(=O)(=O)c3ccc4c(c3)OCCO4)cc12	.	.	.	+	.
CSc1ccc(CN(C)C(=O)c2cc3ccccc3o2)cc1	.	.	.	.	.
Cc1ccc(NC(=O)CN2C(=O)NC3(CCCc4ccccc43)C2=O)c(C)c1 (stereo not drawn)	.	.	.	.	.
CC1=C(C(=O)N2CCCCCC2)CC(CC(=O)NCCc2ccccn2)C(=O)N1Cc1ccc(F)cc1 (stereo not drawn)	.	.	/	.	.
CCOc1ccccc1NC(=O)N1CCC(NC(=O)C2CCCCC2)CC1	.	.	.	.	.
O=[N+]([O-])c1cccc(/C=C/c2ccc3cccc(O)c3n2)c1	.	.	.	.	.
CCN(CC)C(=O)c1cccc(NC(=O)CC23CC4CC(CC(C4)C2)C3)c1	.	.	.	+	.
CNC(=O)COc1ccc2oc3c(c2c1)CCCC3	.	.	.	.	.
O=C(NCc1cccs1)c1ccc(CS(=O)Cc2cccc(Cl)c2)o1 (stereo not drawn)	.	.	58	.	.
COc1ccc2cc(-c3ccn[nH]3)ccc2c1	.	.	.	+	.
CC(c1nc2ccccc2c(=O)[nH]1)N1CCN(S(=O)(=O)c2ccc(F)c(Cl)c2)CC1 (stereo not drawn)	.	.	.	.	.
O=C(CCl)N1c2ccccc2Oc2ccc3ccccc3c21	.	.	.	+	.
Nc1nnc(CC(=O)N/N=C/c2ccccc2OCc2ccc(F)cc2)s1	.	.	.	.	.
C=CCN1C(=O)/C(=C/c2cccs2)S/C1=N\S(=O)(=O)c1ccc(F)cc1	.	.	.	+	.
COc1ccc(S(=O)(=O)N2CCCCCC2)cc1C(=O)N(C)Cc1ccc(C(C)(C)C)cc1	.	.	78	.	.
